PMC5700166
Positions count from the first letter of the chain named.

Columns and labels:
Assay in all cases: protein-binding microarray (PBM); PBM: ~300 nM protein, 6 mM HEPES pH 7.8, 80 mM KCl, 0.5 mM EDTA, 0.5 mM EGTA, 6% glycerol, 35 ng/ul poly-dIdC, 1% milk, 1 h, room temperature; Ap Aiptasia and Nv Nematostella (sea anemones) / Co Capsaspora / Aq Amphimedon (sponge) / Dm Drosophila / Hu human; RHD is the Rel homology domain; high values mean tight binding
Conditions in all cases: dsDNA, one strand shown
GST-Ap-NF-kB RHD = target: T1, GST-Ap-NF-kB RHD (Exaiptasia pallida (Aiptasia), UniProt A0A913YAJ5 2-422)
T1 sequence: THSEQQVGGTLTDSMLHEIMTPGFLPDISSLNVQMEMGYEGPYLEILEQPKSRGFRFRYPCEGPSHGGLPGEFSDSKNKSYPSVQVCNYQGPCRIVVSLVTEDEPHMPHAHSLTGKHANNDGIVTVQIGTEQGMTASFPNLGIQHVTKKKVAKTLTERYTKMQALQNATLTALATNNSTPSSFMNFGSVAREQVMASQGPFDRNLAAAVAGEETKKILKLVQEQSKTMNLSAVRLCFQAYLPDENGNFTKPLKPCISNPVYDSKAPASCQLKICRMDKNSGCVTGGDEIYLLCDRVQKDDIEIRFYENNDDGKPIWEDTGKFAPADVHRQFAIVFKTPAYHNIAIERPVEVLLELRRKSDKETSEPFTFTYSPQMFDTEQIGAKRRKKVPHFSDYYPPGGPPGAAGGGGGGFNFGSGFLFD

[1] = target: T2, GST-Nv-NF-kB (Cys allele) (Nematostella vectensis, UniProt E5G601 2-411)
T2 sequence: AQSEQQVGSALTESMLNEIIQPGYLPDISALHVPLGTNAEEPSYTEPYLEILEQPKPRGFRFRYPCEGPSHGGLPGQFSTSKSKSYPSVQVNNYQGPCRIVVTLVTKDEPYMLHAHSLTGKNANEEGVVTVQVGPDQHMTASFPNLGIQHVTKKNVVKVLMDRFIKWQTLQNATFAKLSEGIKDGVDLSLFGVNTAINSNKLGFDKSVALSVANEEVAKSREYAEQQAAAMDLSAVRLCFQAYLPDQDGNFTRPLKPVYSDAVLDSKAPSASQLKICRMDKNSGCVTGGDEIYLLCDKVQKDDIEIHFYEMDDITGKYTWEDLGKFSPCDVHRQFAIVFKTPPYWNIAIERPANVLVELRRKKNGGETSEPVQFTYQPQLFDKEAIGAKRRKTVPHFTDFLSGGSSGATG

[2] = target: T3, GST-Nv-NF-kB (Ser allele) (Nematostella vectensis, UniProt A7UNT2 2-411)
T3 sequence: T2 sequence with Q21R, C66S, S207N, E215Q, V217A, E225K, A268E, D399E

GST-Co-NF-kB = target: T4, GST-Co-NF-kB (Capsaspora owczarzaki, UniProt F1ARL5 200-546)
T4 sequence: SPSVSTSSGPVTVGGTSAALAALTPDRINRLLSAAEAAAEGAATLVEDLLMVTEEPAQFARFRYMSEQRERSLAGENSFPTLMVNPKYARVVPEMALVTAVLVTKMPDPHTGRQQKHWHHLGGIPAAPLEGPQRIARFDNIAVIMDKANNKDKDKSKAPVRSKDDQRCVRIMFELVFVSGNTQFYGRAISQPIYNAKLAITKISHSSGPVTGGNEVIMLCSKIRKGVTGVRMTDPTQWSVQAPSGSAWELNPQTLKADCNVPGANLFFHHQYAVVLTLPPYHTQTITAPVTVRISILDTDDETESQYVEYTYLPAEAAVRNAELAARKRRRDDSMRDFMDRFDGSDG

GST-Dm-Relish = target: T5, GST-Dm-Relish (Drosophila melanogaster, UniProt Q94527 99-473)
T5 sequence: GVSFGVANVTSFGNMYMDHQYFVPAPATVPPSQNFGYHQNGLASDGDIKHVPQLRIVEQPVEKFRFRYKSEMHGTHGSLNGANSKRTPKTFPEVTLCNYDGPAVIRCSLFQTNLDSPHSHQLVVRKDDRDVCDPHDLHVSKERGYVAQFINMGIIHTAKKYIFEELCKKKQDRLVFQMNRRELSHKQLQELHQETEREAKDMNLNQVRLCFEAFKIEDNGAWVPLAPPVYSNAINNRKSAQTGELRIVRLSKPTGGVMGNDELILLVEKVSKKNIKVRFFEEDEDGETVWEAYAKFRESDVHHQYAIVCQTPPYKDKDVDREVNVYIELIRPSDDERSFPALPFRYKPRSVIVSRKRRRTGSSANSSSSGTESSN

GST-Aq-NF-kB = target: T6, GST-Aq-NF-kB (Amphimedon queenslandica, UniProt A9Y5G7 2-389)
T6 sequence: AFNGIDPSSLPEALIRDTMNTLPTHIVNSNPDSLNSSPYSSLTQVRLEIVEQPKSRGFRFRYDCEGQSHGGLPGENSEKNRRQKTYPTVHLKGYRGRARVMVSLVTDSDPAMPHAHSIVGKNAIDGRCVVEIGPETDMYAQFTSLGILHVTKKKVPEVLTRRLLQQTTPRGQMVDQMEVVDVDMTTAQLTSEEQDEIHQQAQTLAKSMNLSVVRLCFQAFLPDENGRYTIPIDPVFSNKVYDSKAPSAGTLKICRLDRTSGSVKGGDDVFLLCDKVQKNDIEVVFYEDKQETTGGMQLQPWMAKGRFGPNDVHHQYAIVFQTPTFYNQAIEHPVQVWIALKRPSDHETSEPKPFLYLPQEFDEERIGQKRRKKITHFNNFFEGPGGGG

GST-Hu-p50 = GST-Hu-p50 (Homo sapiens, UniProt P19838 7-356)
Chain of GST-Hu-p50 (P19838 7-356): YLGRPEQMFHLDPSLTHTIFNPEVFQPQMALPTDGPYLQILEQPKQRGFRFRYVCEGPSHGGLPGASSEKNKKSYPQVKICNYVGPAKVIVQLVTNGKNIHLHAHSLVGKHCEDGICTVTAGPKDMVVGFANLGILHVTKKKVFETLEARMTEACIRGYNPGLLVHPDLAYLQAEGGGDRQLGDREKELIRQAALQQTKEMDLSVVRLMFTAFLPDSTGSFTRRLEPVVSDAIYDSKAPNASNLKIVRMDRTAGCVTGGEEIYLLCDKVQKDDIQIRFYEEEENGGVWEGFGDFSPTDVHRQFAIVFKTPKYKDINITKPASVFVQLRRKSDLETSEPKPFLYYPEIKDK

| Sequence | binding signal (GST-Ap-NF-kB RHD) [z-score] | binding signal [1] [z-score] | binding signal [2] [z-score] | binding signal (GST-Co-NF-kB) [z-score] | binding signal (GST-Dm-Relish) [z-score] | binding signal (GST-Aq-NF-kB) [z-score] | binding signal (GST-Hu-p50) [z-score] |
| --- | --- | --- | --- | --- | --- | --- | --- |
| CCGATTAACATCAGTACTCCCCATGATGTTAATCGGGTCTTGATTCGCTTGACGCTGCTG | 3.64 | 2.81 | 2.45 | 2.88 | 4.81 | 2.35 | 2.2 |
| CCGATTAACATCACAAGTTCCCCTGATGTTAATCGGGTCTTGATTCGCTTGACGCTGCTG | 7.44 | 7.71 | 8.61 | 7.27 | 6.56 | 6.21 | 5.93 |
| CCGATTAACATCAATAAAACCCCTGATGTTAATCGGGTCTTGATTCGCTTGACGCTGCTG | 5.73 | 5.27 | 5.34 | 2.26 | 7.35 | 5.25 | 6.19 |
| CCGATTAACATCAAAGTTCCCCCTGATGTTAATCGGGTCTTGATTCGCTTGACGCTGCTG | 8.84 | 8.65 | 9.29 | 11.3 | 8.65 | 7.49 | 6.75 |
| CCGATTAACATCAGGGGGAAACATGATGTTAATCGGGTCTTGATTCGCTTGACGCTGCTG | 6.11 | 7.08 | 9.19 | 10.9 | 3.99 | 5.49 | 6.58 |
| CCGATTAACATCAGGGACTTTCATGATGTTAATCGGGTCTTGATTCGCTTGACGCTGCTG | 6.28 | 7.24 | 7.09 | 1.04 | 5.59 | 6.22 | 5.49 |
| CCGATTAACATCAGGGAAAAACATGATGTTAATCGGGTCTTGATTCGCTTGACGCTGCTG | 3.76 | 5.03 | 7.18 | 5.51 | 6.52 | 5.27 | 4.03 |
| CCGATTAACATCAAAACATTCCCTGATGTTAATCGGGTCTTGATTCGCTTGACGCTGCTG | 3.1 | 5.46 | 4.94 | 4.18 | 3.87 | 6.04 | 3.88 |
| CCGATTAACATCAAAATTTCCCGTGATGTTAATCGGGTCTTGATTCGCTTGACGCTGCTG | 4.72 | 6.89 | 6.74 | 6.32 | 4.72 | 6.67 | 4.8 |
| CCGATTAACATCAATATAACCCCTGATGTTAATCGGGTCTTGATTCGCTTGACGCTGCTG | 3.99 | 2.48 | 2.08 | 2.11 | 2.05 | 2.37 | 2.73 |
| CCGATTAACATCAGGGGAAAGAATGATGTTAATCGGGTCTTGATTCGCTTGACGCTGCTG | 4.95 | 6.07 | 8.18 | 8.25 | 3.01 | 4.87 | 5.05 |
| CCGATTAACATCAGGGGAGAAACTGATGTTAATCGGGTCTTGATTCGCTTGACGCTGCTG | 4.39 | 4.53 | 5.55 | 7.07 | 5.35 | 3.64 | 4.05 |
| CCGATTAACATCAGGGGAAAAACTGATGTTAATCGGGTCTTGATTCGCTTGACGCTGCTG | 6.41 | 8.02 | 10.3 | 9.24 | 9.62 | 6.72 | 6.32 |
| CCGATTAACATCAAGGAAATCCCTGATGTTAATCGGGTCTTGATTCGCTTGACGCTGCTG | 4.83 | 4.91 | 2.74 | 1.77 | 7.71 | 5.91 | 3.79 |
| CCGATTAACATCAGAAATCCCCCTGATGTTAATCGGGTCTTGATTCGCTTGACGCTGCTG | 11.2 | 10.5 | 10.8 | 6.78 | 9.63 | 8.32 | 7.68 |
| CCGATTAACATCACAGAATTCCCTGATGTTAATCGGGTCTTGATTCGCTTGACGCTGCTG | 5.09 | 6.44 | 6.81 | 3.6 | 4.28 | 5.42 | 4.93 |
| CCGATTAACATCAGAGGATTCCCTGATGTTAATCGGGTCTTGATTCGCTTGACGCTGCTG | 3.72 | 4.52 | 4.31 | 2.44 | 7.61 | 4.43 | 2.84 |
| CCGATTAACATCAGACAATCCCCTGATGTTAATCGGGTCTTGATTCGCTTGACGCTGCTG | 6.6 | 7.1 | 7.4 | 2.24 | 4.95 | 5.98 | 5.79 |
| CCGATTAACATCACATTTTTCCCTGATGTTAATCGGGTCTTGATTCGCTTGACGCTGCTG | 3.43 | 5.03 | 7.3 | 5.64 | 2.56 | 4.26 | 3.84 |
